Results filed as inconclusive are left out. A call without a number means that no potency is given here. Activity calls are given as the source filed them. Calls come from the whole dose curve; as a rule, active = well fitted inhibition curve with a large enough effect; inconclusive = small, poorly fitted or top-dose-only effect; inactive = no such curve, though single readings can be large or run the other way.
Assay: qHTS Screen of the MIPE 4.0 Collection Against Ewings Sarcoma (TC32) (AID 1259256); note: nearly all actives have a fitted effect of over 45% in size
Conditions: TC32 Ewing sarcoma viability, CellTiter-Glo, 48 h; series mostly up to 45.8 µM
Procedure, shortened: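 CellTiter-Glo luminescence after 48 h compound exposure (titration) gave viability; percent activity used DMSO-treated cells as no inhibition and medium-only wells as full inhibition. Cells grown in RPMI/5% FBS, dosed 4 h post-seeding.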
With `O=C(Nc1cc(Cl)cc2c1[nH]c1cnccc12)c1cccnc1` the Potency was 26.4 µM (active).
In the case of `Cc1c(NC(=O)c2ccc(C(C)(C)C)cc2)cccc1-c1cn(C)c(=O)c(Nc2ccc(C(=O)N3CCOCC3)cc2)n1`, the Potency is reported as 20.9 µM (active).
In the case of `O=C(NCc1ccccc1)c1csc(Nc2ccncn2)n1`, the Potency is reported as 18.7 µM (active).
With `COC(=O)N[C@H](C(=O)N1CCC[C@@H]1c1ncc(-c2ccc(-c3ccc(-c4cnc([C@@H]5CCCN5C(=O)[C@@H](NC(=O)OC)C(C)C)[nH]4)cc3)cc2)[nH]1)C(C)C` the Potency was 26.4 µM (active).
With `COc1ccc2cccc(CCNC(C)=O)c2c1` the Potency was “inactive”.
In the case of `Nc1ncnc2ccccc12`, the Potency is reported as “inactive”.
In the case of `COc1cc(O)c2c(c1)C(=O)c1cc(C)cc(O)c1C2=O`, the Potency is reported as “inactive”.
With `NC1=N[C@@]2(c3cc(NC(=O)c4ccc(F)cn4)ccc3F)COC[C@@H]2CS1` the Potency was “inactive”.
For `COc1cc2ncnc(-n3nc(-c4ccccn4)nc3N)c2cc1OC`, the Potency was 18.7 µM (active).
For `C=C1C(=O)OC2C=C(C)CCC=C(C)CCC12` (stereo not given), the Potency was 20.9 µM (active).
In the case of `CCC(=O)O[C@]1(C(=O)CO)CC[C@H]2[C@@H]3CCC4=CC(=O)CC[C@]4(C)[C@@H]3CC[C@@]21C`, the Potency is reported as “inactive”.
With `CC(C)(C)C(=O)Oc1ccc2c(c1)nc(NC(=O)c1cccc([N+](=O)[O-])c1)n2CCCO` the Potency was “inactive”.
With `CCCCCCCCCCCC1=C(O)C(=O)C=C(O)C1=O` the Potency was 23.5 µM (active).
With `CC[C@H]1OC(=O)[C@H](C)[C@@H](O[C@H]2C[C@@](C)(OC)[C@@H](O)[C@H](C)O2)[C@H](C)[C@@H](O[C@@H]2O[C@H](C)C[C@H](N(C)C)[C@@H]2O)[C@](C)(O)C[C@@H](C)CN(C)[C@H](C)[C@@H](O)[C@]1(C)O` the Potency was 13.2 µM (active).
In the case of `CC[C@H]1OC(=O)[C@H](C)C(=O)[C@H](C)[C@@H](O[C@H]2O[C@H](C)C[C@H](N(C)C)[C@@H]2O)[C@](C)(OC)C[C@@H](C)C(=O)[C@H](C)[C@H]2N(CCCCn3cnc(-c4cccnc4)c3)C(=O)O[C@]12C`, the Potency is reported as 16.6 µM (active).
In the case of `O=c1ccn([C@@H]2O[C@H](CO)[C@H](O)[C@H]2O)c(=O)[nH]1`, the Potency is reported as “inactive”.
With `CC(C)C(C)C=CC(C)C1CCC2C3=CC=C4CC(O)CCC4(C)C3CCC21C` (stereo not given) the Potency was “inactive”.
With `O=C(NC1CCOCC1)c1ccc(-c2cc(-c3cn[nH]c3-c3ccccn3)ccn2)cc1` the Potency was “inactive”.
For `COc1cccc([C@@H](C)NCCCc2ccccc2Cl)c1`, the Potency was “inactive”.
For `CC(=O)OC1C(C)OC(Oc2c(-c3ccc(O)cc3)oc3cc(O)cc(O)c3c2=O)C(O)C1OC(C)=O` (stereo not given), the Potency was “inactive”.

From PubChem BioAssay (NCATS)
Potency is the fitted concentration of half-maximal effect.
